# PubChem BioAssay AID1259343 (VanderVen Lab, College of Veterinary Medicine, Cornell …, 2017)
# About 2,900 (47%) of roughly 6,200 compounds were called active. No stated cut-off is given here; in the data, active means inhibition above about 50%; inactive means the rest. So high a share suggests a set chosen from earlier hits. The list shows a part of the results.
# Assay: Mycobacterium tuberculosis growth inhibition, primary screen (AID 1259343)
# Details: inhibition: at 10 µM, hits give high values; outcome: 10 uM
row,Structure (SMILES),inhibition
1,O=c1cc(-c2ccccc2)nc2sc(Br)nn12,102% (active)
2,CC(OC(=O)c1ccc(OCc2ccccc2)cc1)c1nnc(-c2ccccc2)o1 (configuration not stated),26.8% (inactive)
3,COc1ccc(CCNC(=O)c2cnc(C)cn2)cc1OC,41.9% (inactive)
4,CN(C)C(CNc1ccc(S(C)(=O)=O)cc1[N+](=O)[O-])c1ccco1 (configuration not stated),-2.26% (inactive)
5,Cc1cc(=O)[nH]c(-n2nc(C)cc2NC(=O)C2CC2)n1,100% (active)
6,CCc1ncc(CN2CCC(C(=O)Nc3ccc(Oc4ccccc4F)cc3)CC2)cn1,86.1% (active)
7,CC(C)CCOc1ccc(C=C(C#N)C#N)cc1,51.5% (active)
8,Cn1cnnc1SCC(=O)Nc1ccc2c(c1)OC(F)(F)O2,16.7% (inactive)
9,CC(=NNC(=O)c1cc(C)oc1C)c1ccc2c(c1)Nc1ccccc1S2,47.6% (inactive)
10,O=S(=O)(Nc1ccc(Br)cc1)c1ccc(F)cc1,36.6% (inactive)
11,O=C(Nc1ccc(Cl)cc1)c1c(Cl)nsc1Cl,68.1% (active)
12,O=C(/C=C/C(=O)Oc1ccccc1C(=O)O)Oc1ccccc1C(=O)O,26.7% (inactive)
13,Cc1ccc(CNC(=O)CN2CCc3sccc3C2C)cc1 (configuration not stated),27% (inactive)
14,CN(Cc1ccc(Br)s1)C(=O)c1ccccc1O,89.5% (active)
15,Cc1cc(NC(=O)COc2ccc(Cl)cc2Cl)n(-c2nc(C)c(C)c(=O)[nH]2)n1,-28.7% (inactive)
16,O=c1ccc([N+](=O)[O-])ccc1Nc1ccccn1,82.3% (active)
17,CN1CCc2c(sc(NC(=O)c3cccs3)c2-c2nc3ccccc3s2)C1,45.1% (inactive)
18,Cn1nc(C(F)(F)F)cc1-c1ccc(C(=O)O)s1,46.4% (inactive)
19,CCc1ccc(CNC(=O)c2cc(F)ccc2Br)s1,59.5% (active)
20,N#Cc1cnc(NCc2ccc(N3CCOCC3)c(F)c2)c(Cl)c1,5.19% (inactive)
21,Oc1ccc(Nc2nc(N3CCCC3)c3ccccc3n2)cc1,83.1% (active)
22,CC1Cc2cc(-c3cc(C(=O)O)no3)ccc2O1 (configuration not stated),27.8% (inactive)
23,O=C1C(c2ccccc2)C=Nc2c(-c3ccccc3)cnn21 (configuration not stated),-23.2% (inactive)
24,O=[N+]([O-])c1c(-n2cccn2)nn(-c2ccccc2)c1C(Cl)Cl,101% (active)

row,Structure (SMILES),inhibition
1,CN(c1ccccc1)c1nnc(C(O)c2cc(F)c(F)c(F)c2)s1 (configuration not stated),69.1% (active)
2,Cc1ccc(SCCCCN2C(=O)NC(C)(C)C2=O)cc1,-48.6% (inactive)
3,CCc1nnc(NS(=O)(=O)c2ccccc2Cl)s1,80.2% (active)
4,N#CC(=C(O)CC12CC3CC(CC(C3)C1)C2)c1nc2ccccc2s1,21.6% (inactive)
5,CCN(CC)c1ccc(CN(C)S(=O)(=O)c2ccc(F)cc2)cc1,33.5% (inactive)
6,COc1ccc(-c2c(NC(=O)c3ccco3)oc3c(C)cccc3c2=O)cc1,19.2% (inactive)
7,CCN(CC)CCNc1nc(C23CC4CC(CC(C4)C2)C3)cs1,55.4% (active)
8,NC(=O)c1ccc(OCc2cc(Cl)c3c(c2)OCO3)cc1,35.7% (inactive)
9,Cc1ccc(-c2n[nH]c(=S)c3ccccc23)cc1,32.5% (inactive)
10,COc1ccc(C=Nn2c(-c3ccc(Cl)cc3)csc2=N)cc1,60.1% (active)
11,S=C(Nc1cccc(I)c1)NC1CCCCC1,93.2% (active)
12,O=C(Nc1nnc(C(F)(F)F)s1)C1(c2cccc(Cl)c2)CC1,86.3% (active)
13,Cc1cc(N)n(CC(=O)NCCn2c(C)cc3ccccc32)n1,-1.16% (inactive)
14,Cc1ccccc1Cn1nc(-c2ccc3c(c2)OCO3)ccc1=O,91.3% (active)
15,CCOc1ccc2cc(C(=O)C(C#N)C(=O)c3ccsc3)[nH]c2c1 (configuration not stated),12.1% (inactive)
16,COc1ccc(C[C@H](N)C(=O)N[C@@H]2[C@@H](CO)OC(n3cnc4c(N(C)C)ncnc43)[C@@H]2O)cc1 (some centres not stated),66.6% (active)
17,COc1c(N2CCNC(C)C2)c(F)cc2c(=O)c(C(=O)O)cn(C3CC3)c12 (configuration not stated),98% (active)
18,Cc1ccc(C=NNC(=S)NC2CCCCC2)o1,101% (active)
19,N#Cc1sc(-c2cccc(Cl)c2)cc1N,42.5% (inactive)
20,Cc1ccc(NS(=O)(=O)c2ccc(F)cc2[N+](=O)[O-])c(F)c1,50.2% (active)
21,C=CCc1ccccc1OCCn1cnc2ccccc21,57% (active)
22,COc1cc(Oc2ccccc2)ccc1N,23.5% (inactive)
23,N#Cc1cccc(NN=C2CCN(c3ccc(F)cc3)CC2)c1,95.8% (active)
24,COc1cccc(C(=O)Nc2cc(-c3cccs3)nn2-c2nc(C)c(C)c(=O)[nH]2)c1OC,-24.6% (inactive)

row,Structure (SMILES),inhibition
1,COC(=O)c1ccc(N2CCN(Cc3nc(Cc4cccc(F)c4)no3)CC2)cc1,59.4% (active)
2,CCOc1ccc(NC(=O)c2cn(-c3cc(N4CCOCC4)ncn3)cn2)cc1,74.7% (active)
3,Nc1nnc(SCC(=O)c2ccc(OCc3ccccc3)cc2)s1,86.1% (active)
4,C=CCn1cnc2c(c1=O)c1nc3ccccc3nc1n2CCC(C)C,12.7% (inactive)
5,C=C(C)CSc1nnc2c(n1)[nH]c1ccccc12,61.6% (active)
6,Nc1nc(Cl)cc(N2CCN(Cc3ccc4c(c3)OCCO4)CC2)n1,6.34% (inactive)
7,O=C(Cc1ccccc1O)N1CCc2cc(Br)ccc21,23.1% (inactive)
8,CCOC(=O)c1nn(-c2ccc(C)cc2)c(=O)cc1NC(=O)C1CCCC1,-7.9% (inactive)
9,Cc1ccc(CNC(=O)c2c(O)nc3sccn3c2=O)cc1,74.4% (active)
10,Cc1nc(N)sc1N=Nc1cccc2ccccc12,4.08% (inactive)
11,COc1ccccc1C(=O)Nc1cc(C)nn1-c1nc(C)cc(=O)[nH]1,99.4% (active)
12,CS(=O)(=O)NCc1ccc(Oc2ccccc2F)c(F)c1,1.57% (inactive)
13,Cc1cccc(OCC(=O)NC(C)c2cc3ccccc3o2)c1C (configuration not stated),83.5% (active)
14,O=[N+]([O-])c1ccc(Oc2ccc(-c3ccccc3)cc2)cc1,-41% (inactive)
15,c1ccc2c(CCNc3ccc(Nc4ccncc4)cc3)c[nH]c2c1,72.8% (active)
16,CC(C)CNC(=O)CSc1n[nH]c(/C=C/c2ccc(F)cc2)n1,87% (active)
17,CCCCCCCCN=C1NC(=O)CS1,95.8% (active)
18,O=C(Nc1ccc2c(c1)CN(Cc1ccc(-n3cccn3)cc1)CC2)c1ccccn1,inactive
19,O=C(C1CCCC1)N1CCc2c([nH]c3ccccc23)C1c1cc(F)ccc1F (configuration not stated),24.3% (inactive)
20,O=S(=O)(NCC1(c2ccccc2)CC1)N1CCCCCC1,16.5% (inactive)
21,C=CCNC(=S)NN=Cc1ccc2c(c1)OCCO2,23.3% (inactive)
22,CCCCCCn1c(N2CCN(Cc3ccc(Cl)c(Cl)c3)CC2)nc2c1c(=O)[nH]c(=O)n2C,9.32% (inactive)
23,O=C1N(c2ccc3c(c2)OCO3)C(c2ccc3c(c2)OCO3)C1(F)F (configuration not stated),102% (active)
24,Fc1ccc(NN=Cc2ccc(F)c(F)c2)c(F)c1,40.3% (inactive)
